From PubChem BioAssay
Hits are enriched below; roughly 1.4% of the tested compounds scored in any of these assays.
p-CIP stab down – lowers stability of the mouse p/CIP coactivator protein; Q05BA5; F442A p/CIP-EGFP cells, EGFP fluorescence, 16 h; decrease of EGFP signal, % at 10 µM; 290,000 tested, 0.01% active;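 active means EGFP signal decrease of at least 30% at 10 µM or well 3 SD below plate mean, unless failing retest; inactive means the rest, including hits failing retest or dose response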
HTR5A ag ctr – HTR5A agonism, opioid heterodimer counter-screen; activation, % at 9.3 µM; HTR5A agonist assay, luminescence, cell-based; 340,000 tested, 0.61% active; P47898; in the data active means activation mostly above about 9.5%, no sharp cut-off; inactive means mostly below about 7.6%
Target sequence (P47898 whole entry, looked up): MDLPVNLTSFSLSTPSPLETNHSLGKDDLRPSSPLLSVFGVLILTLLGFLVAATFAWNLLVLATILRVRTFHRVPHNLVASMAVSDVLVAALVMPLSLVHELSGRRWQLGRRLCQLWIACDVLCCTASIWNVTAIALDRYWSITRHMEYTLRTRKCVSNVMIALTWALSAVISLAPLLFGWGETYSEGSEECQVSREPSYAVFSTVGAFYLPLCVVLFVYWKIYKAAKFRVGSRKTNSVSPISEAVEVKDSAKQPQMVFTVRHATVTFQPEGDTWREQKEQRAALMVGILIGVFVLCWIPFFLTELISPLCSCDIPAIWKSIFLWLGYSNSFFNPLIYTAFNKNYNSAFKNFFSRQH
HTR5A inv ag – inverse agonist of human HTR5A in OPRM1-OPRD1 counter-screen; 340,000 tested, 0.083% active; inhibition, % at 9.3 µM; HTR5A cell line, luminescence, inverse agonism; P47898; in the data active means inhibition mostly above about 23%, no sharp cut-off; inactive means mostly below about 18%
OPRM1-OPRD1 inv – inverse agonist of human OPRM1-OPRD1 heterodimerization. cell-based MOR-DOR heterodimer luminescence, inverse agonism. 340,000 tested, 0.21% active. P35372+P41143. inhibition, % at 9.3 µM; in the data active means inhibition above about 22%, passing the limit was not always enough
MOR-DOR ag – OPRM1-OPRD1 heterodimerization agonism; P35372+P41143; cells, luminescence; activation, % at 9.3 µM; 340,000 tested, 0.3% active; in the data active means activation above about 18%
MIN6 prolif-1 – MIN6 beta-cell proliferation induction. MIN6 cells proliferation, ATPlite luminescence, 48 h; cells starved in 0.2% serum; 100% = growth in 10% serum. 330,000 tested, 0.29% active. proliferation, % at 10 µM. AID 2380;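 active means compounds whose signal lies at least 3.5 SD above the mean of all wells on their plate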
MIN6 prolif-2 – confirmation of inducers of beta-cell replication in MIN6 cells. shares compounds with MIN6 prolif-1. MIN6 beta-cell proliferation, ATPlite luminescence, 48 h; cells kept in 0.2% serum; scaled between 0.2% and 10% serum. proliferation increase, % at 50 µM. 920 tested, under 10 active. AID 463095;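 active means proliferation increase above 40% at any of the four tested concentrations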
Each line names hits and unclear results; the compound was inactive in the other large screens (follow-up assays come after a bar, where shown); ! = not confirmed by another sample.

CCOC(CN=c1nc(N(C)C)ss1)OCC	none (no result: p-CIP stab down, MIN6 prolif-1)
O=C(COC(=O)c1cc(S(=O)(=O)N2CCOCC2)ccc1Cl)NCc1ccccc1	none (no result: p-CIP stab down)
CC(=O)c1ccc(NC(=O)C(C)Sc2nnc(-c3ccncc3)n2C2CC2)cc1 (stereo unspecified)	none (no result: p-CIP stab down)
O=C1Nc2ccccc2/C1=N\N1CCOCC1	none
COc1ccc(CCn2c(=N)c(S(=O)(=O)c3ccc(C)cc3)cc3c(=O)n4ccccc4nc32)cc1	MIN6 prolif-1 13 | MIN6 prolif-2 inactive
O=S1(=O)c2ccc(Br)cc2N2CCC[C@@H]2CN1Cc1ccccc1	none (no result: p-CIP stab down, MIN6 prolif-1)
CNC(=S)N1N=C(c2ccc(C)cc2)CC1c1ccc(Cl)cc1 (stereo unspecified)	none
COc1cc(-c2nc3cnccn3c2Nc2ccc3c(c2)OCCO3)ccc1O	none
CS(=O)(=O)NCCNc1ccc(Cl)cc1[N+](=O)[O-]	MIN6 prolif-1 7.7 | MIN6 prolif-2 inactive
Cc1ccc(NC(=O)CCC(=O)N/N=C/c2coc3ccc(F)cc3c2=O)cc1	MIN6 prolif-1 11 (no result: p-CIP stab down) | MIN6 prolif-2 inactive
COC(=O)c1ccc(SC)cn1	MIN6 prolif-1 11 | MIN6 prolif-2 inactive
CC(C)(C)OC(=O)C[C@H]1C/C=C\C[C@H](CC(=O)N[C@H](CO)Cc2ccccc2)C(=O)N2CCC[C@@H]2COC1=O	none (no result: p-CIP stab down)
CCOc1ccc(S(=O)(=O)N(CC)CC)cc1NC(=O)CSCc1c(C)noc1C	MIN6 prolif-1 11 (no result: p-CIP stab down) | MIN6 prolif-2 inactive
COCCNC(=O)c1ccc(C)cc1C	MIN6 prolif-1 7.9 | MIN6 prolif-2 inactive
Cc1cc(NC(=O)CSc2c3c(nc4ccccc24)CCC3)no1	MIN6 prolif-1 16 | MIN6 prolif-2 inactive
CCOC(=O)C(=CNc1ccccc1N1CCOCC1)C(=O)OCC	MIN6 prolif-1 6.0 | MIN6 prolif-2 inactive
O=C(COC(=O)CCN1C(=O)C2CC=CCC2C1=O)Nc1ccc([N+](=O)[O-])cc1 (stereo unspecified)	none (no result: p-CIP stab down)
Cc1cc(C)cc(OCC(=O)OCC(=O)NC2CC2)c1	none (no result: p-CIP stab down)
O=C(OCCCc1cc2ccccc2c(=O)o1)N1CCOCC1	MIN6 prolif-1 7.8 (no result: p-CIP stab down) | MIN6 prolif-2 inactive
CCOC(=O)c1c2n(c3ccc(O)cc13)CCC2	MIN6 prolif-1 9.1 | MIN6 prolif-2 inactive
NC(=O)C1CCN(CC(=O)Nc2ccccc2C(=O)NC2CC2)CC1	none (no result: p-CIP stab down)
COc1ccc2c(c1)C(=O)[C@@H](O)[C@H](c1ccc(OC)c(Br)c1)O2	none
CSc1ccccc1NC(=O)CN(Cc1ccc(Cl)cc1)S(C)(=O)=O	MIN6 prolif-1 5.0 | MIN6 prolif-2 inactive
O=C(NCc1ccccn1)c1cc(Cl)ccc1OCc1ccccc1	none
CC(=O)Nc1ccc(S(=O)(=O)Nc2cccc3cccnc23)cc1	none
CN(CC(=O)NCc1ccco1)CC(=O)Nc1cc(S(C)(=O)=O)ccc1Cl	none (no result: p-CIP stab down)
Cc1nn(-c2ccccc2)c(C)c1C(=O)N1CCN(S(=O)(=O)c2ccccc2)CC1	MIN6 prolif-1 12 (no result: p-CIP stab down) | MIN6 prolif-2 inactive
O/N=C/c1cn(-c2ccccc2)nn1	MIN6 prolif-1 7.6 | MIN6 prolif-2 inactive
Cc1cn(CC(=O)NCC(C)c2ccccc2)c(=O)[nH]c1=O (stereo unspecified)	none (no result: p-CIP stab down, MIN6 prolif-1)
O=C(CCNS(=O)(=O)c1ccc(Cl)cc1)N1CCC2(O)CCCCC2C1 (stereo unspecified)	MIN6 prolif-1 5.6 | MIN6 prolif-2 inactive
O=C(N=Nc1c(O)[nH]c2ccc([N+](=O)[O-])cc12)c1ccccc1[N+](=O)[O-]	none
NC(=O)c1[nH]cnc1N	MIN6 prolif-1 12! | MIN6 prolif-2 inactive
O=C(Cc1ccc2c(c1)OCCO2)Nc1cc(C(F)(F)F)ccc1N1CCOCC1	none (no result: p-CIP stab down)
Cc1cc(NC(=O)c2cc(-c3ccccn3)nc3ccc(Br)cc23)no1	none
O=S(=O)(Nc1ccc(Cl)c(Cl)c1)N1CCOCC1	none
CCCn1c(-c2nonc2N)nc2ccccc21	MIN6 prolif-1 9.0 | MIN6 prolif-2 inactive
CCOc1ccc(/C=N/n2c(SC)nnc2-c2ccccc2)cc1OCC	MIN6 prolif-1 8.2 | MIN6 prolif-2 inactive
